Screening results (PubChem BioAssay)
A selection: hits, their analogues and other compounds. The true share with any hit is near 2.8%.
POLB inh – blocks human DNA polymerase beta activity | P06746 | Pol beta primer extension/strand displacement, fluorescence kinetic | Potency, µM (top dose mostly 114 µM), for inactives: at the highest dose activity change, negative = inhibition, most hits filed as inhibitors | actives 1.3% (n = 340,000) | AID 485314; further: potency means the concentration at half of the fitted maximal effect; on the % scale 0 is the no-effect control and ±100 the full control effect
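Pol beta (10 nM) and compounds were preincubated 15 min at room temperature, then 50 nM substrate (final) started primer extension/strand displacement. Reads were taken at 0 and 10 min; concentration-response data were fitted to a four-parameter Hill equation.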
POLH inh – inhibitors of human DNA polymerase eta | Potency, µM (series often up to 114 µM), for the others: top-dose activity change, negative = inhibition, actives largely listed as inhibitors | actives 1.2% (n = 390,000) | AID 588591 | recombinant Pol eta, fluorescent DNA replication assay; further: potency means the concentration at half of the fitted maximal effect; on the % scale 0 is the no-effect control and ±100 the full control effect
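Pol eta at 10 nM preincubated with compounds 15 min at room temperature; reaction started with fluorescent substrate (50 nM final) and read kinetically at 0 and 10 min.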
Pol iota inh – DNA polymerase iota (human) inhibition; Pol iota fluorescent replication assay, 10 min; Potency, µM (top dose mostly 115 µM), without a hit: at the highest dose activity, negative = inhibition, most hits filed as inhibitors; actives 1% (n = 390,000); AID 588590; further: potency means the concentration at half of the fitted maximal effect
Target sequence (Q9UNA4 whole entry, looked up): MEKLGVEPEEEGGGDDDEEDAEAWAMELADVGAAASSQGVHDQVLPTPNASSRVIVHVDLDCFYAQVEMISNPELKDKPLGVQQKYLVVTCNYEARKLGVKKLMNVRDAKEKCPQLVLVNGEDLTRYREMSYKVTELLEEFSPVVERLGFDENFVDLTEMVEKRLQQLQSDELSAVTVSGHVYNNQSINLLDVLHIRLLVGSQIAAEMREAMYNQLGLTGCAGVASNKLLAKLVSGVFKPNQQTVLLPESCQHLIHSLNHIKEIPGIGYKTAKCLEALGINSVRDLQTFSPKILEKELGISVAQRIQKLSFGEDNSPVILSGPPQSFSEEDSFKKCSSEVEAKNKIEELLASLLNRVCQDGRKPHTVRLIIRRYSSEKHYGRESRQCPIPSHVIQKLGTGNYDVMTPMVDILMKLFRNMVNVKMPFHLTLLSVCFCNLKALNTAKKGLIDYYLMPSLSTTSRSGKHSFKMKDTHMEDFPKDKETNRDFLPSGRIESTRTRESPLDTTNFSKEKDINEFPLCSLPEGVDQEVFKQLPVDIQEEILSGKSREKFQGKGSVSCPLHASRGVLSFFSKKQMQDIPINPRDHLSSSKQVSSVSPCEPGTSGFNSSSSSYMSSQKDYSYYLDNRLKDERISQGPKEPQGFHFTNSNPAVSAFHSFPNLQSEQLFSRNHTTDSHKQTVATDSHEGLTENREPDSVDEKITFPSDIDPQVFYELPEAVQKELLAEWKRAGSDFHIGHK
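Fluorescent replication assay read twice, at 0 min and 10 min after adding 50 nM (final) substrate. Enzyme (10 nM) and compounds were first incubated 15 min at room temperature; enzyme-free buffer wells were negative controls.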
Pol kappa inh – DNA polymerase kappa (human) inhibition; actives 0.53% (n = 400,000); AID 588579; purified Pol kappa, fluorescent DNA synthesis assay, 10 min; Potency, µM (top dose mostly 107 µM), for inactives: at the top dose activity, negative = inhibition, usual class: inhibitors; Q9UBT6; further: potency means the concentration at half of the fitted maximal effect; on the % scale 0 is the no-effect control and ±100 the full control effect
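Kinetic fluorescence screen: compound preincubated 15 min RT with 10 nM enzyme; 50 nM substrate (final) initiates; reads at 0/10 min.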
WRN helicase inh – WRN helicase (human) inhibition; actives 0.46% (n = 360,000); Potency, µM (titrated, usually from 114 µM), for inactives: at the top dose activity change, negative = inhibition, hits mostly inhibitors; Q14191; WRN helicase unwinding, fluorescent forked duplex, kinetic; AID 651768; further: potency means the concentration at half of the fitted maximal effect; on the % scale 0 is the no-effect control and ±100 the full control effect; nearly all actives have a fitted effect of over 55% in size
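Kinetic fluorescence helicase assay: unwinding of a quenched forked DNA duplex (100 nM final) with 2 mM ATP final raises red fluorescence (525/598 nm). Compounds sat 15 min at room temperature with 20 nM WRN beforehand.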
PI5P4Ka inh – blocks human PI5P4K alpha kinase activity; P48426; PI5P4Kalpha enzyme, ADP-Glo luminescence, 60 min; hits give low values; AID 652105; actives 1.2% (n = 330,000); max response, %; active means max response of -50% or lower; inconclusive means between -30% and -50%; inactive means -30% or higher; further: value at the top dose of about 77 µM; on the % scale 0 is the no-effect control and ±100 the full control effect
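Enzyme plus substrate dispensed, test compounds pinned in, then ATP (5 microM final) added. After 60 min at RT, ADP-Glo reagent 1 for 45 min and reagent 2 for 30 min preceded luminescence imaging.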
PGK validate – validation of Trypanosoma brucei phosphoglycerate kinase inhibitors; shares compounds with Pol kappa inh; TbPGK coupled GAPDH assay, Kinase-Glo luminescence; Potency, µM (top dose mostly 57.5 µM), inactives show top-dose activity change, negative = inhibition, usual class: inhibitors; actives 79% (n = 500); further: potency means the concentration at half of the fitted maximal effect; on the % scale 0 is the no-effect control and ±100 the full control effect; nearly all actives have a fitted effect of over 65% in size
Pol iota confirm – Human Pol iota inhibitor confirmatory assay. shares compounds with Pol kappa inh. Pol iota primer extension, TAMRA/BHQ fluorescence. Potency, µM, most hits filed as inhibitors. actives 77% (n = 1,500). AID 720496; further: potency means the concentration at half of the fitted maximal effect
* marks the source's active call; other numbers are inactive results; ? = inconclusive; . = no result given; ! = not active in a repeat; [ ] = remark or other dose. Unless noted, the call rests on the fitted dose curve; in most records, active means well fitted curve in the direction sought with a large enough effect; inconclusive means small, poorly fitted or top-dose-only effect, or another doubt; inactive means no such curve, though single readings can be large; an effect the other way counts as inactive or inconclusive.

SMILES | POLB inh | POLH inh | Pol iota inh | Pol kappa inh | WRN helicase inh | PI5P4Ka inh | PGK validate | others
Cc1cccc(NC(=O)CSc2nc3c([nH]c4ccccc43)c(=O)n2-c2ccc(F)cc2)c1C | 8.6% | 18.8% | -5.8% | -2.6%[60.1 µM] | . | . | .
C(=C\c1nc2ccccc2[nH]1)/c1ccccc1 | 4.1% | -2.3% | 6.3% | -19.9% | -19.1% | . | 16.3µM*
O=C(NCC(c1cccnc1)N1CCc2ccccc2C1)C(=O)Nc1ccc(F)cc1F (stereo not given) | -5.7% | -20.9% | -8.6% | -15.9% | . | . | .
Cc1ccc(C)c(OCC(O)CN2CCN(CCN3C(=O)c4cccc5cccc(c45)C3=O)CC2)c1 (stereo not given) | -19.4% | -15.7% | -25.6% | -8.8% | 14.2%[57.1 µM] | -2.8 | .
O=C(c1cccn1-c1nnc(N2CCCCC2)s1)N1CCN(c2ccccc2)CC1 | -0.1% | -1.8% | -9.7% | 8.3% | . | . | .
COc1ccc(CC(=O)NCC(c2cccs2)S(=O)(=O)c2ccc(Cl)cc2)cc1 (stereo not given) | 7.94µM* | -25.4% | -3.8% | -6.7%[60.1 µM] | . | . | 6.51µM*
COc1cc(/C=C/c2nc3ccccc3c(=O)[nH]2)cc(Cl)c1O | ? | ? | 32.7% | -0.6% | -34.5% | 4.9 | . | Pol iota confirm=?
O=C(O)c1ccc(/C=C2\SC(=S)N(NC(=O)c3ccccc3)C2=O)cc1 | ? | -14.9% | ? | ? | -12.1% | -11.8 | .
O=c1[nH]c2ccccc2c(O)c1-[n+]1ccccc1 | -5.4% | -9.9% | ? | -6.0% | 4.9% | -12.1 | .
O=C1c2cccc3cc([N+](=O)[O-])cc(c23)C(=O)N1CCN1CCCC1 | 14.1µM* | -7.1% | 20µM* | 79.4µM* | 3.4%[11.6 µM] | 1.2 | . | Pol iota confirm=18.9*
COc1ccc(C(=O)NC(=S)Nc2ccc(S(=O)(=O)Nc3cc(OC)ncn3)cc2)cc1 | 39.4% | -1.2% | -2.0% | -14.3% | -19.6% | 5.7 | .
COc1ccc(-n2cccc2/C=C2\C(=N)N3N=C(c4ccco4)SC3=NC2=O)cc1 | 5.62µM* | 8.91µM* | ? | 22.4µM* | ? | -53.2* | 3.66µM*
CSc1ccc(C2c3c(oc4cc(C)cc(C)c4c3=O)C(=O)N2CCO)cc1 (stereo not given) | 3.5% | . | -25.6% | -5.0% | . | . | .
CCOc1ccc(/C=N/NC(=O)c2cc3c(OC)cccc3[nH]2)cc1 | 50.1µM* | ? | 25.1µM* | -36.6% | -9.2%[11.6 µM] | -0.3 | . | Pol iota confirm=?
CCCCNC(=O)[C@@H]1CC=C[C@@H]2CCN(CCCC)C(=O)[C@@H]21 | . | . | 3.7% | -21.6% | . | . | .
BrC(=C\c1ccccc1)/C=N/Nc1ccc2nncn2n1 | ? | 50.1µM* | ? | -22.8% | -13.4%[11.6 µM] | -10.4 | . | Pol iota confirm=33.6*
CC(C)(C)n1ncc2c(=O)n(Cc3ccccc3CS(=O)(=O)c3ccccc3)cnc21 | . | . | 0.2% | 1.7% | . | . | .
CCN(CC)CCNc1ncnc2c1[nH]c1ccc(OC)cc12 | -12.0% | . | . | . | . | . | .
O=C(COC(=O)/C=C/c1ccco1)NCc1ccccc1 | ? | -12.3% | 170.8% | -10.7% | 1.7% | 2.9 | .
Oc1ccccc1C=NC1=NN(c2cccc(C(F)(F)F)c2)CC1 | -18.2% | -19.8% | 28.7% | -10.5% | 8.6% | . | .
COc1ccc(-n2c(SCC(=O)c3ccc(Cl)cc3)nc3c([nH]c4ccccc43)c2=O)cc1 | -8.9% | -2.1% | -0.8% | -5.6%[60.1 µM] | . | . | .
CN(C)c1ccc(/C=C/c2ccc3c4ccccc4ccc3[n+]2-c2ccccc2)cc1 | 11.2µM* | 22.4µM* | 20µM* | 44.7µM*! | 12.6µM* | -87.1* | 29.1µM*
Cc1ccc(O)c(N=Nc2ccccc2)n1 | -12.7%[57.1 µM] | -1.7%[57.1 µM] | -8.8%[58.9 µM] | 6.0%[60.1 µM] | -4.3% | -77.9* | 14.6µM*
CCOc1ccc(NC(=O)Cn2cc(C(=O)c3ccc(CC)cc3)c(=O)c3cc(C)ccc32)cc1 | ? | 50.1µM* | 16.3% | -8.9% | . | . | . | Pol iota confirm=?
COc1ccc(C)c2sc(N(Cc3cccnc3)C(=O)c3cccs3)nc12 | 11.6% | -14.2% | 3.6% | -0.2%[60.1 µM] | . | . | .
COC(=O)c1ccc(Cn2c(SCc3ccccc3)nc3ccncc32)cc1 | 0.2% | -12.5% | -1.2% | 3.2% | . | . | .
COC(=O)c1sccc1NC(=O)Nc1ccc(F)cc1 | 3.2% | -14.6% | -7.0% | 0.3% | 0.5% | 0.9 | 13µM*
CCOc1ccc2nc(NC(=O)c3ccoc3C)sc2c1 | -20.6% | -16.2% | ? | -4.5% | -4.6% | ? | 6.51µM*
COc1ccccc1-c1nc(-c2ccccn2)no1 | 20.0% | -15.1% | -1.0% | 11.2% | -8.4% | ? | 18.3µM*
CC(C)c1nn2c(=O)cc(COC(=O)c3ccco3)nc2s1 | 3.4% | -16.2% | 10.7% | 1.7% | . | . | .
